In the supplement of paper PMC6609913:
Structures can show the parent of a compound that is named as a salt. ± gives the standard deviation of the averaged measurements. Over roughly 1,300 compounds, “normalised cell viability” has its median near 1; the lowest 2% begin near 0.14. The sample holds the lowest values, similar compounds and a random draw of the others, so the mix is not that of the screen.

System: V-C8 (BRCA2-deficient hamster cells)
Test: normalised cell viability (fraction of plate median); higher = more viable cells (less toxic)
Settings: 5 µM
Procedure, shortened: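 In two screens, library drugs at 5 μM were given for 3 days (screen 1) or 6 days (screen 2) to hamster V-C8 cells without BRCA2 and V-C8 cells with BRCA2 restored, seeded 24 h earlier in 96-well plates. A resazurin assay gave the cell viability readout, expressed as modified robust per cent of sample against the plate median, with triplicate wells averaged.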

Structure (SMILES) | normalised cell viability (treatment time: 3 days) | normalised cell viability (treatment time: 6 days)
CC(=O)[C@@]12O[C@](C)(c3ccccc3)O[C@@H]1C[C@H]1[C@@H]3CCC4=CC(=O)CC[C@]4(C)[C@H]3CC[C@@]12C [Algestone acetophenide] | 0.915 ± 0.05 | 0.945 ± 0.094
C[C@@]1(O)CCOC(=O)C1 [Mevalonic-D, L acid lactone] | 1.12 ± 0.05 | 1.05 ± 0.18
CC(C)NC(=N)NC(=N)Nc1ccc(Cl)cc1 [Proguanil hydrochloride] | 0.196 ± 0.012 | 0.189 ± 0.014
CC=CC(=O)N(CC)c1ccccc1C [Crotamiton] | 0.866 ± 0.12 | 0.929 ± 0.025
C1CCC(C(CC2CCCCN2)C2CCCCC2)CC1 (stereo not drawn) [Perhexiline maleate] | 0.126 ± 0.011 | 0.109 ± 0.0083
CC1=Nc2ccc(Cl)cc2S(=O)(=O)N1 [Diazoxide] | 0.95 ± 0.024 | 1.01 ± 0.054
CC(=O)OC[C@H]1O[C@@H]([S-])[C@H](OC(C)=O)[C@@H](OC(C)=O)[C@@H]1OC(C)=O.CCP(CC)CC.[Au+] [Auranofin] | 0.117 ± 0.0046 | 0.141 ± 0.0027
CCN(CC)CCOc1ccc(C(=C(Cl)c2ccccc2)c2ccccc2)cc1 [Clomiphene citrate (Z,E)] | 0.142 ± 0.002 | 0.118 ± 0.011
COC1=C(OC)C(=O)C(CCCCCCCCCCO)=C(C)C1=O [Idebenone] | 0.648 ± 0.036 | 0.713 ± 0.04
Cc1nc(=O)c2cc(CN(C)c3ccc(C(=O)N[C@@H](CCC(=O)O)C(=O)O)s3)ccc2[nH]1 [Raltitrexed] | 0.332 ± 0.028 | 0.432 ± 0.075
CCCCc1nc(Cl)c(CO)n1Cc1ccc(-c2ccccc2-c2nnn[nH]2)cc1 [Losartan] | 1.019 ± 0.0051 | 1.052 ± 0.0052
Cc1c(Nc2ncccc2C(=O)O)cccc1C(F)(F)F [Flunixin meglumine] | 1.1 ± 0.11 | 1.03 ± 0.037
O=C1NCN(c2ccccc2)C12CCN(CCCC(c1ccc(F)cc1)c1ccc(F)cc1)CC2 [Fluspirilen] | 0.472 ± 0.045 | 0.235 ± 0.12
CC(C)(C)NCC(O)COc1cccc2c1CC(O)C(O)C2 (stereo not drawn) [Nadolol] | 1.02 ± 0.073 | 1.04 ± 0.035
Cc1ccnc2c1NC(=O)c1cccnc1N2C1CC1 [Nevirapine] | 0.942 ± 0.023 | 0.994 ± 0.039
CN(C)CCN1C(=O)c2ccccc2N(C)c2ccccc21 [Dibenzepine hydrochloride] | 0.191 ± 0.011 | 0.215 ± 0.0073
CCN(CC)C(=O)/C(C#N)=C/c1cc(O)c(O)c([N+](=O)[O-])c1 [Entacapone] | 0.957 ± 0.024 | 1.06 ± 0.059

Structure (SMILES) | normalised cell viability (treatment time: 3 days) | normalised cell viability (treatment time: 6 days)
C[C@@H]1NC(=O)NC1=O [Methylhydantoin-5-(L)] | 1 ± 0.089 | 1.07 ± 0.013
COc1ccc2[nH]cc(CCNC(C)=O)c2c1 [Melatonin] | 1.16 ± 0.068 | 1 ± 0.058
CC1=C(C(=O)O)N2C(=O)[C@@H](NC(=O)[C@H](N)c3ccccc3)[C@H]2SC1 [Cephalexin monohydrate] | 1.25 ± 0.026 | 1.09 ± 0.1
CC(C)(C)C(=O)OCOC(=O)[C@@H]1N2C(=O)[C@@H](NC(=O)[C@H](N)c3ccccc3)[C@H]2SC1(C)C [Pivampicillin] | 1.02 ± 0.075 | 1.01 ± 0.1
N=C(N)c1ccc(OCCCCCOc2ccc(C(=N)N)cc2)cc1 [Pentamidine isethionate] | 0.596 ± 0.07 | 0.597 ± 0.085
CO[C@H]1/C=C/O[C@@]2(C)Oc3c(C)c(O)c4c(c3C2=O)C2=NC3(CCN(CC(C)C)CC3)NC2=C(NC(=O)/C(C)=C\C=C\[C@H](C)[C@H](O)[C@@H](C)[C@@H](O)[C@@H](C)[C@H](OC(C)=O)[C@@H]1C)C4=O [Rifabutin] | 0.973 ± 0.096 | 0.876 ± 0.032
CC(C)c1ccc2oc3nc(N)c(C(=O)O)cc3c(=O)c2c1 [Amlexanox] | 0.933 ± 0.034 | 1.03 ± 0.089
CCSc1ccc2c(c1)N(CCCN1CCN(C)CC1)c1ccccc1S2 [Thiethylperazine dimalate] | 0.932 ± 0.029 | 1.1 ± 0.35
CCCC(=O)Nc1ncnc2c1ncn2[C@@H]1O[C@@H]2COP(=O)(O)O[C@H]2[C@H]1OC(=O)CCC [Bucladesine sodium salt] | 0.995 ± 0.021 | 1.04 ± 0.014
CC(=O)OCC(=O)[C@@]1(O)CC[C@H]2[C@@H]3CCC4=CC(=O)CC[C@]4(C)[C@@]3(F)[C@@H](O)C[C@@]21C [Fludrocortisone acetate] | 0.957 ± 0.08 | 1.11 ± 0.041
C#C[C@]1(O)CC[C@H]2[C@@H]3CCc4cc(OC)ccc4[C@H]3CC[C@@]21C [Ethynylestradiol 3-methyl ether] | 0.844 ± 0.02 | 0.886 ± 0.17
Cc1ncc(C[n+]2csc(CCO)c2C)c(N)n1 [Thiamine hydrochloride] | 1.05 ± 0.029 | 1.05 ± 0.016
OCCN1CCN(CC/C=C2/c3ccccc3Sc3ccc(Cl)cc32)CC1 [Zuclopenthixol hydrochloride] | 0.605 ± 0.014 | 0.61 ± 0.032
CC1(C)[C@@H](OC(=O)CCC(=O)O)CC[C@]2(C)[C@H]3C(=O)C=C4[C@@H]5C[C@@](C)(C(=O)O)CC[C@]5(C)CC[C@@]4(C)[C@]3(C)CC[C@@H]12 [Carbenoxolone disodium salt] | 1 ± 0.041 | 1.15 ± 0.26
CSc1ccc2c(c1)N(CCC1CCCCN1C)c1ccccc1S2 (stereo not drawn) [Thioridazine hydrochloride] | 0.121 ± 0.0035 | 0.0951 ± 0.0067
CN1CCCC(CC2c3ccccc3Sc3ccccc32)C1 (stereo not drawn) [Metixene hydrochloride] | 0.57 ± 0.02 | 0.69 ± 0.052
CC(C)OC(=O)CCC/C=C\C[C@@H]1[C@@H](CC[C@@H](O)CCc2ccccc2)[C@H](O)C[C@@H]1O [Latanoprost] | 1.13 ± 0.11 | 1.05 ± 0.041
